The text below walks through data of PubChem BioAssay (NCI).

This is part of a sample that, as a whole, favours compounds with a hit. Of some 83,000 tested, about 20% had one in any assay.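 Interpretation: 100, growth as untreated; towards 0, rising growth inhibition; 0, no net growth; 0 to -100, cell death. Compounds scoring below 10 were considered active.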 A number with no mark means an inactive call. Calls of active or inactive are those of the source.

The subject of this experiment is MDA-MB-468 breast. As to the kind of experiment: NCI-60 one-dose screen, 48 h (100 = growth as untreated, 0 = no growth, -100 = all killed). Conditions: 10 µM unless noted.
As for `Cc1ccc(OCCn2ccc(=O)n(CCOc3ccc(Cl)cc3C(=O)c3cc(C)cc(C)c3)c2=O)cc1`, the growth is -0.179% (active).

Take `CC[N+](C)(CC)CCO`: the growth was 91.8%.

For the compound `O=CC(OC(=O)c1ccccc1)C(OC(=O)c1ccccc1)C(COC(c1ccccc1)(c1ccccc1)c1ccccc1)OC(=O)c1ccccc1` (configuration not stated), the growth is 74.6%.

As for `O=C(/C=C/c1ccccc1)Oc1ccc(/C=C/c2cc(OC(=O)/C=C/c3ccccc3)cc(OC(=O)/C=C/c3ccccc3)c2)cc1`, the growth was 99.4%.

In the case of `COc1ccc(/C(=N\O)c2cc(C)c(OC)c(C)c2)cc1O`, the growth is 44.4%.

Regarding `CC(C)=CCc1cc2c(cc1O)C1=C(C(=O)C3=C(C1=O)S(=O)(=O)CCN3)C(C=C(C)C)O2` (configuration not stated), the growth was -33.5% (active).

For `Cc1cccc2c3c(sc12)C(c1ccc(Cl)cc1)C(C#N)=C(/N=C/c1ccc(Cl)cc1)O3` (configuration not stated), the growth was 10.9%.

Turning to `O=C1c2c(c3c4cccnc4[nH]c3c3ccc4ccccc4c23)C(=O)N1CCN1CCCCC1`, the growth is 29.4%.

In the case of `O=c1[nH]nc(SC2CCCCC2)c(=O)[nH]1`, the growth is 116%.

As to `Nc1nc2c(c3ncccc13)C(c1cccc(Cl)c1)Cc1ncccc1-2` (configuration not stated), the growth was 26.6%.

Consider `CC(C)NC[C@@H](C(=O)N1CCN(c2ncnc3c2[C@H](C)C[C@H]3O)CC1)c1ccc(Cl)cc1`, for which the growth is -18.7% (active).

In the case of `Nc1ncnc2c1ncn2C1OC(CO)C2OC21` (configuration not stated), the growth was 93.5%.

For the compound `COc1cccc(-c2nc3sccn3c2-c2ccnc(NCCNC(=O)Nc3cccc(C(F)(F)F)c3)n2)c1`, the growth was 39.6%.

As for `Cc1cccc(C)c1NCc1nc(-c2ccccc2)n[nH]1`, the growth is 122%.

`Cc1cc(Nc2nc(SCc3ccc(C(=O)Nc4ccc(F)cc4N)cc3)nn3cccc23)n[nH]1`: the growth is 47.7%.

`Nc1nc(N)c2c(ccc3nccc32)[nH]1`: the growth is 34.9%.

As for `COc1ccc(C(=O)N2c3ccccc3Sc3ccccc32)c(F)c1`, the growth is -13.7% (active).

Consider `Nc1nc2ccc(-c3nc4ccc5[nH]ncc5c4c4c3CCCC4)cc2s1`, for which the growth is 112%.

For `O=C(c1ccc(O)cc1)[C@@H]1CN[C@@]2(C(=O)Nc3ccccc32)[C@H]1c1ccc(F)cc1`, the growth was 97.5%.

Regarding `Nc1ncncc1-c1ccc(F)cc1`, the growth is 105%.

For the compound `CCCCNC(=O)c1ccc2c(c1)nc(-c1ccccc1)n2C1CCCCC1`, the growth is 123%.

On to `CCc1ccc(-c2ccc(-n3nc(C)c4c(N)nc(Cc5ccccc5)nc43)cc2)cc1`, for which the growth was 38.9%.

Regarding `Cn1c2c(c3ccc(-c4ccn[nH]4)cc3c1=O)C(=O)c1ccccc1-2`, the growth was 46.2%.

For `COc1cc(NC(=O)CSc2nc3ccc(C)cc3c(=O)n2-c2ccccc2)cc(OC)c1OC`, the growth was 69.8%.

For `COc1cccc(/C=C/C(=O)c2ccc(NC(=O)COc3cccc4cccnc34)cc2)c1`, the growth is 90.9%.

On to `Cc1ccc2oc(=O)cc(/C(=C3/C=CC=N3)c3ccc[nH]3)c2c1`, for which the growth was 3.2% (active).

For the compound `O=C(Nc1ccc(Cl)cc1)Nc1nc2ccc(OC(F)(F)F)cc2o1`, the growth is 89%.

`NC(N)=N/N=C(/c1ccccc1)c1ccccc1F`: the growth was 29.1%.

In the case of `O=[N+]([O-])c1ccc(NC(c2ccccc2)c2ccc3cccnc3c2O)cc1` (configuration not stated), the growth is -28.9% (active).

With `CCOC(=O)c1cc(-c2cccnc2)nc2c(Cl)cc(Cl)cc12`, the growth is 117%.

For the compound `Cc1[nH]c(C(=O)Nc2ccc(C(N)=O)cc2OC(C)C)c(Cl)c1Cl`, the growth is 68.4%.

Turning to `C[C@]12CCc3nc(Nc4cccc(O)c4)sc3C1=CC[C@@H]1[C@@H]2CC[C@]2(C)/C(=N\NC(N)=S)CC[C@@H]12`, the growth was -32.7% (active).

Turning to `O=C(/C=C/c1cccc(F)c1)c1cccc(OCCCCOc2cccc(C(=O)/C=C/c3cccc(F)c3)c2)c1`, the growth is 87.2%.

Consider `CCSc1ccc2c(c1)N(CCCN1CCN(C)CC1)c1ccccc1S2`, for which the growth is -3.41% (active).

In the case of `CC(=O)N1N=C(c2ccc(-n3ccc(C(F)(F)F)n3)c(F)c2)CC1c1ccc[nH]1` (configuration not stated), the growth was 117%.

On to `C=C(C)[C@@H]1CC[C@]2(C(=O)OC)CC[C@]3(C)[C@H](CC[C@@H]4[C@@]5(C)C/C(=C/c6ccc(OC)cc6)C(=O)C(C)(C)[C@@H]5CC[C@]43C)[C@@H]12`, for which the growth is 76%.

Turning to `COc1cc(-c2nn(C(C)(C)C)cc2-c2ccnc(NCCCNS(=O)(=O)c3cccc(F)c3)n2)ccc1Cl`, the growth is 77.8%.
